# Source: ChEMBL document CHEMBL1157539, “Thousands of chemical starting points for antimalarial lead identification” (Nature, 2010)
# Legend:
# Format in all cases: functional
# [1] = test system: Plasmodium falciparum; experiment: GSK_TCMDC: Inhibition of Plasmodium falciparum 3D7 in whole red blood cells, using parasite LDH activity as an index of growth. Test compounds present at 2uM
# [2] = test system: Plasmodium falciparum; experiment: GSK_TCMDC: Inhibition of Plasmodium falciparum Dd2 in whole red blood cells, using parasite LDH activity as an index of growth. Test compounds present at 2uM
# [3] = test system: HepG2; experiment: GSK_TCMDC: Percent inhibition of human HepG2 cell line. Test compounds present at 10uM.
compound,measurement,setting,value
CC(C)COc1ccc(Cl)cc1Cc1ccc(-c2nc3cc(F)c(F)cc3[nH]2)o1,Inhibition,[1],95%
same,Inhibition,[2],96%
same,Inhibition,[3],27%
COc1ccc(C2CC(=O)C3=C(C2)NC(C)=C(C(=O)OC(C)C)C3c2ccc(O)cc2)cc1OC (configuration not stated),Inhibition,[1],99%
same,Inhibition,[2],98%
same,Inhibition,[3],0%
Brc1ccc(C=NNc2nc3ccccc3[nH]2)cc1,Inhibition,[1],100%
same,Inhibition,[2],90%
same,Inhibition,[3],0%
CC(=O)c1cccc(NC(=O)N2CCCN(CCCCCNC(=O)/C=C/c3ccc(Cl)c(Cl)c3)CC2)c1,Inhibition,[1],93%
same,Inhibition,[2],0%
same,Inhibition,[3],13%
Cl.Cn1cc(Br)c(-c2cccc(Nc3ccnc4cc(-c5nccs5)ccc34)c2)n1,Inhibition,[1],91%
same,Inhibition,[2],32%
same,Inhibition,[3],37%
c1ccc(-c2cc(NCCCn3ccnc3)nc(-c3cccnc3)n2)cc1,Inhibition,[1],84%
same,Inhibition,[2],6%
same,Inhibition,[3],15%
CN(C)CCNC(=O)c1ccc(-c2ccc3c(Nc4ccccc4)c(C(N)=O)cnc3c2)cc1,Inhibition,[1],99%
same,Inhibition,[2],68%
same,Inhibition,[3],9%
O=C(Cn1c(CCc2cccc(F)c2F)cc(=O)c2cccnc21)N(CCn1ccnc1)Cc1ccc(-c2ccc(C(F)(F)F)cc2)cc1,Inhibition,[1],99%
same,Inhibition,[2],62%
same,Inhibition,[3],39%
Cc1cc(NC(=O)Nc2ccc(I)c(OCCN(C)C)c2)ccc1Br.Cl,Inhibition,[1],100%
same,Inhibition,[2],42%
same,Inhibition,[3],18%
O=C(NC1CCN(Cc2ccccc2O)C1)c1ccc(Cl)c(Cl)c1.O=C(O)C(F)(F)F (configuration not stated),Inhibition,[1],92%
same,Inhibition,[2],62%
same,Inhibition,[3],0%
O=C(O)C(F)(F)F.c1ccc(CN2CCC(NCc3ccccc3-c3ccc(CNC4CCCC4)cc3)CC2)cc1,Inhibition,[1],100%
same,Inhibition,[2],33%
same,Inhibition,[3],38%
Oc1cccc(-c2nc(-c3cccc(I)c3)c(-c3ccc(-c4nc(-c5cccc(O)c5)[nH]c4-c4cccc(I)c4)cc3)[nH]2)c1,Inhibition,[1],96%
same,Inhibition,[2],66%
same,Inhibition,[3],0%
Cc1ccc(CCOCCCCCNCC(O)c2cc(Cl)c(N)c(Cl)c2)cc1 (configuration not stated),Inhibition,[1],99%
same,Inhibition,[2],98%
same,Inhibition,[3],10%
O=C(Nc1ccccc1)Nc1cccc(-c2cccc(-c3nc4cc(F)ccc4[nH]3)c2)c1,Inhibition,[1],99%
same,Inhibition,[2],41%
same,Inhibition,[3],38%
Cc1cc(NC(=O)c2ccco2)ccc1OC1CCN(Cc2ccc(C#N)cc2)CC1.O=C(O)C(F)(F)F,Inhibition,[1],92%
same,Inhibition,[2],89%
same,Inhibition,[3],2%
COc1ccc(C=NN=c2cc[nH]c3ccccc23)c2ccccc12,Inhibition,[1],100%
same,Inhibition,[2],98%
same,Inhibition,[3],27%
Fc1ccc2[nH]c(-c3ccc(-c4ccc(CN5CCCCC5)cc4)s3)nc2c1.O=C(O)C(F)(F)F,Inhibition,[1],92%
same,Inhibition,[2],100%
same,Inhibition,[3],42%
O=[N+]([O-])c1cccc(C=NNc2nc(=Nc3ccccc3)[nH]c(=Nc3ccccc3)[nH]2)c1,Inhibition,[1],99%
same,Inhibition,[2],55%
same,Inhibition,[3],10%
COc1cc(Br)c(NC(=O)Nc2ccc(C(F)(F)F)c(O[C@@H]3CCN(C)C3)c2)cc1OC.Cl,Inhibition,[1],97%
same,Inhibition,[2],27%
same,Inhibition,[3],10%
CCOc1cc(NCCSCc2nc[nH]c2C)nc2ccccc12,Inhibition,[1],92%
same,Inhibition,[2],10%
same,Inhibition,[3],4%
O=C(CSc1nccn1Cc1ccco1)Nc1cc(C(F)(F)F)ccc1Cl,Inhibition,[1],91%
same,Inhibition,[2],66%
same,Inhibition,[3],9%
CN(C)CCCOc1ccc(CNCc2cccc(Oc3ccc(Cl)cc3)c2)cc1.O=C(O)C(F)(F)F,Inhibition,[1],100%
same,Inhibition,[2],30%
same,Inhibition,[3],52%
Cc1cc(Cl)c(S(=O)(=O)NC(C)(C)C)cc1OCC(=O)NC1CCCCC1,Inhibition,[1],93%
same,Inhibition,[2],53%
same,Inhibition,[3],10%
CC(C)(C)c1ccc(CN2CCC(NC(=O)c3ccc(-c4cccc(Cl)c4)s3)CC2)cc1.O=C(O)C(F)(F)F,Inhibition,[1],99%
same,Inhibition,[2],47%
same,Inhibition,[3],36%
O=C(/C=C/c1ccc(Cl)c(Cl)c1)NCCCCCN1CCC(NC(=S)Nc2ccc(Cl)c(Cl)c2)CC1,Inhibition,[1],99%
same,Inhibition,[2],65%
same,Inhibition,[3],29%
CCCCCCNC[C@@H](O)[C@H](Cc1ccccc1)NC(=O)c1cc(NCC)cc(N2CCCCS2(=O)=O)c1.Cl,Inhibition,[1],100%
same,Inhibition,[2],98%
same,Inhibition,[3],5%
N#Cc1ccc(N2CCN(C(=O)c3cccc(-c4noc(C(F)(F)F)n4)c3)CC2)nc1,Inhibition,[1],84%
same,Inhibition,[2],58%
same,Inhibition,[3],18%
CC(C)NCc1ccc(-c2ccc(NC(=O)c3ccc(Cl)cc3)cc2)cc1.O=C(O)C(F)(F)F,Inhibition,[1],90%
same,Inhibition,[2],8%
same,Inhibition,[3],60%
Cc1cc2[nH]c(-c3ccc(C(=O)NCCCN4CCN(c5cccc(Cl)c5)CC4)s3)nc2cc1Cl,Inhibition,[1],100%
same,Inhibition,[2],93%
same,Inhibition,[3],7%
